Rows were chosen to be rich in hits. Some 6.7% of all compounds tested hit in one or more screens of this group.
PINK1 expr mod – changes PINK1 expression; PINK1 immunofluorescence, high-content cytometry, 24 h; Potency, µM (top dose mostly 76.6 µM), for the others: top-dose activation (PINK1 increase), most hits filed as activators; actives 0.2% (n = 410,000); AID 624263; active means well fitted activation curve with a large enough effect; inconclusive means small, poorly fitted or top-dose-only effect; cell line not stated here; further: % of control where 0% means no effect; nearly all actives have a fitted effect of over 65% in size
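Readout is PINK1 immunofluorescence, quantified alongside mitochondrial, cell and nuclear markers by laser-scanning microplate cytometry. Cells from a stable line were exposed to compound titrations (5 concentrations) for 24 hours, with CCCP controls.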
KB-V1 MDR tox – kills drug-selected multidrug resistant KB-V1 cells; KB-V1 MDR cells viability, CellTiter-Glo, 72 h; Potency, µM (top dose mostly 46.1 µM), hits mostly cytotoxic; actives 3.4% (n = 400,000); further: on the % scale 0 is the no-effect control and ±100 the full control effect; nearly all actives have a fitted effect of over 60% in size
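Compound-treated KB-V1 multidrug-resistant cells, 72 h, 37 degrees C; viability by CellTiter-Glo. Fitted qHTS curves give the values.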
SW480 rereplic – inducers of DNA re-replication in SW480 colon cancer cells. SW480 DNA re-replication, Hoechst DNA content imaging, 48 h. Potency, µM (highest dose often 46.1 µM), for the others: at the highest dose re-replication activation, usual class: activators. actives 1.8% (n = 340,000). AID 624297; further: % of control where 0% means no effect; nearly all actives have a fitted effect of over 55% in size
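Hoechst fluorescence of nuclei (405 nm excitation, 500-530 nm emission) measured by plate-scanning imager after 48 hr compound exposure at 37 C; re-replication scored as increased number of nuclei with elevated intensity.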
KB-3-1 cytotox – KB-3-1 parental cell cytotoxicity. KB-3-1 viability, CellTiter-Glo ATP luminescence, 72 h. Potency, µM (doses to about 46.1 µM), hits mostly cytotoxic. actives 1.4% (n = 400,000); further: on the % scale 0 is the no-effect control and ±100 the full control effect; nearly all actives have a fitted effect of over 60% in size
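Screening of KB-3-1 cells (DMEM, 10% FBS, phenol-red free) ran from lowest to highest compound concentration; after 72 h at 37 °C viability was read luminescently and curves fitted.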
MCF10A rereplic – inducers of DNA re-replication in MCF 10A breast cells. AID 624296. Potency, µM (titrated, usually from 46.1 µM), for the others: at the highest dose activity, positive = re-replication, most hits filed as activators. actives 2.9% (n = 350,000). MCF 10A DNA re-replication, Hoechst nuclear intensity, 48 h; further: % of control where 0% means no effect; nearly all actives have a fitted effect of over 50% in size
* = called active by the depositor; i = inactive; ? = inconclusive; · = no result given; ! = a repeat was not active; [ ] = remark or other dose. Unless noted, the call rests on the fitted dose curve; in most records, active means well fitted curve in the direction sought with a large enough effect; inconclusive means small, poorly fitted or top-dose-only effect, or another doubt; inactive means no such curve, though single readings can be large; an effect the other way counts as inactive or inconclusive. Potency means the concentration at half of the fitted maximal effect.

SMILES | PINK1 expr mod | KB-V1 MDR tox | SW480 rereplic | KB-3-1 cytotox | MCF10A rereplic
O=C(CNS(=O)(=O)c1ccc(Br)s1)N1CCN(c2ccc(F)cc2)CC1 | -3% | 18µM*! | 0% | 23µM*! | 11%
O=C(CCN1C(=O)/C(=C/c2cccs2)SC1=S)N1CCCCC1 | 1% | ? | 23µM* | ? | ?
CNC1=CC(=O)CC(c2ccccc2)C1 (configuration not stated) | 2% | i | ? | i | ?
Cc1ccc(S(=O)(=O)ON2C(=O)c3ccccc3C2=O)c(C)c1 | 0% | i | ? | i | 13µM*
Cc1cc(OCc2cc(C(=O)N(C)C3CCOC3)no2)cc(C)c1Cl (configuration not stated) | 1% | ? | 15% | ? | 2.3µM*
CCCCC1(COC(=O)CCC(=O)O)C(=O)N(c2ccccc2)N(c2ccccc2)C1=O | 2% | i | 0% | i | 10%
COc1ccc(CNc2ccc3c(c2)ncn3-c2ccccc2OC)cc1 | · | 16µM* | ? | i | 18%
CCOc1cc(S(=O)(=O)Nc2ccccc2CC)ccc1Cl | 4%[38.3 µM] | i | 4% | i | 1%
O=C(COc1ccccc1F)NC1CC(=O)N(c2ccc3c(c2)OCCO3)C1 (configuration not stated) | 2% | i | · | i | ·
Cc1cccnc1C(c1ccc(F)cc1)N(C)C(=O)C1CCN(CCOc2ccc(Cl)cc2Cl)CC1 (configuration not stated) | -1% | i | · | ? | ·
COc1ccccc1N1CCN(Cc2cnc3ccc(Cl)cn23)CC1 | 3% | i | -10% | ? | -6%
COc1ccc(Br)cc1/C=N/n1c(C)nc2ccccc2c1=O | 2% | i | -4% | i | 9%
CCCn1c(C(=O)OC)cc2c1ccn2-c1ccc(F)cc1 | 3% | i | 8% | i | 23µM*
COc1ccc(C2CC(c3ccccc3Cl)=NN2c2ccc(S(N)(=O)=O)cc2)cc1 (configuration not stated) | 1% | i | 2.3µM* | i | ?
CCC/C=C/c1ccc(CN2C(C)C(=O)N(Cc3cn(CC4CCCCC4)nn3)CCS2(=O)=O)cc1 (configuration not stated) | 0% | i | · | i | ·
Cc1cc2oc(C(=O)NCc3ccccc3)cc(=O)c2cc1C | 17% | i | 8.2µM* | i | 14%
CCN(CC)C(=O)c1sc(NC(=O)c2ccc(Br)o2)c(C(=O)OC)c1C | -2% | 9.2µM* | 9% | i | ?
Cn1c(-c2ccc(C#N)cc2)c(C#Cc2ccccc2)c2ccccc21 | 2% | i | 1.3µM* | i | ?
CCOC(=O)C1=C(C)NC2=C(C(=O)C(C(=O)OCC)C(c3ccco3)C2)C1c1ccccn1 (configuration not stated) | 0% | i | 6.5µM* | i | 373%[0.0737 µM]
COc1cc(Cl)c(C)cc1NC(=O)CN1C(=O)C2CC=CCC2C1=O (configuration not stated) | 0% | i | -2% | i | 0%
O=C(Nc1cccc(Cl)c1)c1nc[nH]c1C(=O)Nc1ccccc1F | 11% | i | · | ? | ·
CN1CCCC1CCNc1ccc2oc3ccccc3c(=O)c2c1 (configuration not stated) | 11% | i | -24%[9.22 µM] | i | -16%
CCCN(CCC)c1nc(N)c(C#N)c(CC#N)c1C#N | 18% | i | 14% | i | 6.5µM*
COC(=O)c1cc2c(ccn2-c2ccc(F)cc2)n1CC(C)C | 4% | i | ? | i | 23µM*
Cc1cc(C)c2nc(N3C(=O)C(O)=C(C(=O)c4ccco4)C3c3ccco3)sc2c1 (configuration not stated) | 3% | i | 16µM* | i | 18µM*
SMILES | PINK1 expr mod | KB-V1 MDR tox | SW480 rereplic | KB-3-1 cytotox | MCF10A rereplic
COc1cc2c(cc1OC)C(Cc1ccccc1[N+](=O)[O-])=NCC2 | -4% | 21µM* | -6% | ? | 8%
Cc1cccc(-n2c(=O)c3c(c4cc(C)ccc4n3C)n(CC(=O)NCC3CCCO3)c2=O)c1 (configuration not stated) | 0% | i | · | i | ·
O=[N+]([O-])c1cc([N+](=O)[O-])c(N2CCCCCC2)cc1NCCO | -10%[38.3 µM] | 9.2µM* | 27% | i | 23%
CCCCNc1c(-c2cccc(-c3ccc(OC)cc3)c2)nc2ccc(C)cn12 | -2% | ? | ? | ? | 4.1µM*
CCOC(=O)c1c(-c2ccccc2)csc1NC(=O)CSc1ccccc1 | 0% | 18µM* | -1% | i | 9%
COc1ccc(OC)c(/C=C(\C#N)c2nc3ccccc3c(=O)[nH]2)c1 | 1% | ? | · | i | ·
CCOC(=O)[C@H]1[C@H]2COc3ccc(C)cc3[C@@H]2N2C(=O)c3cc(C)ccc3NC(=O)[C@@]12C | 3% | i | -8% | i | 2%
Cc1ccc(OCC(O)Cn2c(=N)n(CCN3CCOCC3)c3ccccc32)cc1 (configuration not stated) | 0% | i | -1% | i | 13%
COc1ccc2c(C)nc(Nc3nc(-c4ccccc4)cc(=O)[nH]3)nc2c1 | 5% | ? | 3.7µM* | 4.6µM* | 4.6µM*
CSc1nc2cc(Oc3cccc(Cl)c3Cl)c(Cl)cc2[nH]1 | ? | i | 10% | i | 9.2µM*
O=C(Nc1nc(-c2ccccc2)cs1)C1CCCCN1S(=O)(=O)c1ccc(Cl)cc1 (configuration not stated) | -2%[38.3 µM] | 13µM* | 21% | ? | ?
CCOC(=O)C1=C(CS(=O)(=O)c2ccccc2)NC(=O)NC1c1ccccc1OC (configuration not stated) | 0% | i | 2% | i | -11%
CC(C)Cc1ccc(C(C)/C=C2/CCC(CN3CCCCC3)C2=O)cc1 (configuration not stated) | -2% | ? | ? | ? | 15µM*
CCOc1ccc(/C=C2\C(=O)c3ccccc3OC2c2ccccc2)cc1 (configuration not stated) | 7% | 16µM* | ? | ? | 5.2µM*
CN(C)CCNC=C(C(=O)Nc1ccc(Cl)cc1Cl)C(=O)Nc1ccc(Cl)cc1Cl | -3% | ? | ? | i | ?
COc1ccc(/C=C/C(=O)Nc2ccc(C)c(S(=O)(=O)N3CCOCC3)c2)cc1 | -1% | 4.1µM* | -32% | i | 6%
COc1ccc(S(=O)(=O)NCCS(=O)(=O)N2CCN(c3ccccc3)CC2)cc1OC | 4% | · | · | · | ·
COc1ccc(C2C(C(=O)Nc3ccccc3)=C(C)Nc3nc(-c4ccccc4)nn32)cc1OC (configuration not stated) | 5% | i | · | i | ·
CCCN(CC(=O)Nc1ccccc1C)C(=O)c1ccc(-c2ccccc2)cc1 | 3% | i | 7% | i | 0%
Cc1cc(C)n(-c2cc(C(C)(C)C)nc3c(-c4ccc(Cl)cc4)cnn23)n1 | 26%[38.3 µM] | i | ? | i | 23µM*
O=C(CNC(=O)c1ccc(Cl)cc1)NNc1c(F)c(F)cc(F)c1F | -1% | i | -7% | i | 5%
CCOc1ccc(S(=O)(=O)Nc2ccc3oc(C)c(C(=O)OCCOC)c3c2)cc1 | 5% | ? | · | 5.8µM* | ·
Nc1nc(CCl)nc(Nc2ccccc2)n1 | -1% | ? | 6.5µM* | ? | ?
CCc1nc2ccc(C(=O)NCCC(C)C)cn2c1N(CC)CCOC | 0% | i | · | i | ·
COc1ccc(Br)cc1C(=O)N/N=C/c1cccnc1 | 4% | i | -5% | i | -2%
CN(C)/C=C/C(=O)c1cccc(C(F)(F)F)c1 | 0% | i | 4% | i | ?

Screens (PubChem BioAssay)
